In PubChem BioAssay AID1159580 (chemical genetic matrix, 2015):
“And” between values parts separate entries of the source, which are not always exact repeats. Equal entries are not always repeated. Hit rate of the full screen: of about 5,500 compounds, about 2,000 (36%) were called active. Inconclusive results (about 18%) are left out. No stated cut-off is given here; in the data, active means normalized growth mostly below about 0.91 (no sharp cut-off); inconclusive means no clear call, values can overlap the other calls; inactive means mostly above about 0.92. Some of the results follow.

Test: chemical genetic growth profiling, strain panel (AID 1159580);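 further: tested at 20 µM; growth read once vehicle control cultures reached saturation at 30 °C; 1 = growth at the plate median or of vehicle wells; lower values mean less growth of the strain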
Conditions: growth OD

Measured: normalized growth

CCN(CC)CCNC(=O)c1cc(Cl)c(N)cc1OC
inactive: S. cerevisiae deletion strains, locus YJR075W, strain HOC1, hits give low values 0.998 | S. cerevisiae deletion strains, locus YKL009W, strain mrt4, hits give low values 1.01 | S. cerevisiae deletion strains, locus YKL068W, hits give low values 1.01 | S. cerevisiae deletion strains, locus YKL085W, strain MDH1 (second series), hits give low values 1 | S. cerevisiae deletion strains, locus YKL085W, strain MDH1, hits give low values 1 | S. cerevisiae deletion strains, locus YKL160W, strain elf1, hits give low values 0.97 | S. cerevisiae deletion strains, locus YKL190W, strain CNB1, hits give low values 1.02 | S. cerevisiae deletion strains, locus YKR001C, strain vps1, hits give low values 1 | S. cerevisiae deletion strains, locus YKR026C, strain gcn3, hits give low values 0.996 | S. cerevisiae deletion strains, locus YKR091W, strain srl3, hits give low values 0.972 | S. cerevisiae deletion strains, locus YLL001W, strain dnm1, hits give low values 0.921 | S. cerevisiae deletion strains, locus YLL026W, hits give low values 0.977 | S. cerevisiae deletion strains, locus YLL041C, strain sdh2, hits give low values 0.991 | S. cerevisiae deletion strains, locus YLR027C, strain aat2, hits give low values 0.983 | S. cerevisiae deletion strains, locus YLR039C, strain RIC1, hits give low values 0.996 | S. cerevisiae deletion strains, locus YLR058C, strain SHM2, hits give low values 1.01 | S. cerevisiae deletion strains, locus YLR102C, strain apc9, hits give low values 0.992 | S. cerevisiae deletion strains, locus YLR113W, strain HOG1, hits give low values 1.06 | S. cerevisiae deletion strains, locus YLR221C, strain rsa3, hits give low values 0.961 | S. cerevisiae deletion strains, locus YLR258W, strain gsy2, hits give low values 0.997 | S. cerevisiae deletion strains, locus YLR262C, strain YPT6 (second series), hits give low values 0.977 | S. cerevisiae deletion strains, locus YLR262C, strain YPT6, hits give low values 1.05 | S. cerevisiae deletion strains, locus YLR268W, strain sec22, hits give low values 0.963 | S. cerevisiae deletion strains, locus YLR320W, strain mms22, hits give low values 0.962 | S. cerevisiae deletion strains, locus YLR330W, strain CHS5, hits give low values 1 | S. cerevisiae deletion strains, locus YLR342W, strain FKS1 (second series), hits give low values 0.995 | S. cerevisiae deletion strains, locus YLR342W, strain FKS1, hits give low values 0.983 | S. cerevisiae deletion strains, locus YLR357W, strain rsc2, hits give low values 0.965 | S. cerevisiae deletion strains, locus YLR370C, strain arc18, hits give low values 0.973 | S. cerevisiae deletion strains, locus YLR371W, strain rom2, hits give low values 0.995 | S. cerevisiae deletion strains, locus YLR384C, strain iki3, hits give low values 0.976 | S. cerevisiae deletion strains, locus YLR418C, strain cdc73, hits give low values 0.976 | S. cerevisiae deletion strains, locus YML016C, strain PPZ1, hits give low values 1.01 | S. cerevisiae deletion strains, locus YML032C, strain rad52, hits give low values 0.987 | S. cerevisiae deletion strains, locus YML120C, strain ndi1, hits give low values 0.945 | S. cerevisiae deletion strains, locus YML124C, strain tub3, hits give low values 1 | S. cerevisiae deletion strains, locus YMR058W, strain fet3, hits give low values 0.983 | S. cerevisiae deletion strains, locus YMR078C, strain ctf18, hits give low values 0.994 | S. cerevisiae deletion strains, locus YMR125W, strain sto1, hits give low values 0.951 | S. cerevisiae deletion strains, locus YMR129W, hits give low values 0.995 | S. cerevisiae deletion strains, locus YMR205C, strain PFK2, hits give low values 0.954 | S. cerevisiae deletion strains, locus YMR223W, strain ubp8, hits give low values 0.997 | S. cerevisiae deletion strains, locus YMR231W, strain pep5, hits give low values 0.992 | S. cerevisiae deletion strains, locus YMR263W, strain SAP30, hits give low values 1.01 and 1 | S. cerevisiae deletion strains, locus YMR307W, strain GAS1, hits give low values 1.01 | S. cerevisiae deletion strains, locus YNL067W, strain RPL9B, hits give low values 1 | S. cerevisiae deletion strains, locus YNL071W, strain lat1, hits give low values 0.984 | S. cerevisiae deletion strains, locus YNL128W, strain TEP1, hits give low values 1.03 | S. cerevisiae deletion strains, locus YNL153C, strain GIM3, hits give low values 0.996 and 0.998 | S. cerevisiae deletion strains, locus YNL175C, strain NOP13, hits give low values 1 | S. cerevisiae deletion strains, locus YNL183C, strain NPR1, hits give low values 0.991 | S. cerevisiae deletion strains, locus YNL197C, strain WHI3, hits give low values 1.02 | S. cerevisiae deletion strains, locus YNL209W, strain ssb2, hits give low values 0.974 | S. cerevisiae deletion strains, locus YNL224C, strain SQS1, hits give low values 1.01 | S. cerevisiae deletion strains, locus YNL233W, strain BNI4, hits give low values 1 | S. cerevisiae deletion strains, locus YNL248C, strain rpa49, hits give low values 0.983 | S. cerevisiae deletion strains, locus YNL250W, strain rad50, hits give low values 0.992 | S. cerevisiae deletion strains, locus YNL271C, strain bni1, hits give low values 1 | S. cerevisiae deletion strains, locus YNL298W, strain CLA4, hits give low values 1 | S. cerevisiae deletion strains, locus YNL307C, strain MCK1, hits give low values 0.992 | S. cerevisiae deletion strains, locus YNL322C, strain KRE1 (second series), hits give low values 0.973 | S. cerevisiae deletion strains, locus YNL322C, strain KRE1, hits give low values 1.01 | S. cerevisiae deletion strains, locus YNR049C, strain mso1, hits give low values 0.962 | S. cerevisiae deletion strains, locus YNR052C, strain pop2, hits give low values 1.01 | S. cerevisiae deletion strains, locus YOL006C, strain TOP1, hits give low values 1.03 | S. cerevisiae deletion strains, locus YOL012C, strain htz1 1.1 | S. cerevisiae deletion strains, locus YOL147C, strain pex11, hits give low values 0.995 | S. cerevisiae deletion strains, locus YOR001W, strain rrp6, hits give low values 1 | S. cerevisiae deletion strains, locus YOR061W, strain CKA2, hits give low values 1 | S. cerevisiae deletion strains, locus YOR069W, strain VPS5, hits give low values 1.01 | S. cerevisiae deletion strains, locus YOR070C, strain gyp1, hits give low values 0.992 | S. cerevisiae deletion strains, locus YOR080W, strain dia2, hits give low values 0.987 | S. cerevisiae deletion strains, locus YOR083W, strain WHI5 (second series), hits give low values 0.999 | S. cerevisiae deletion strains, locus YOR083W, strain WHI5, hits give low values 0.964 | S. cerevisiae deletion strains, locus YOR106W, strain vam3, hits give low values 0.932 | S. cerevisiae deletion strains, locus YOR136W, strain idh2, hits give low values 0.994 | S. cerevisiae deletion strains, locus YOR144C, strain elg1, hits give low values 1 | S. cerevisiae deletion strains, locus YOR184W, strain ser1, hits give low values 0.986 | S. cerevisiae deletion strains, locus YOR231W, strain MKK1, hits give low values 1.05 | S. cerevisiae deletion strains, locus YOR265W, strain rbl2, hits give low values 0.993 | S. cerevisiae deletion strains, locus YOR270C, strain vph1, hits give low values 0.947 | S. cerevisiae deletion strains, locus YOR290C, strain snf2, hits give low values 0.909 | S. cerevisiae deletion strains, locus YOR316C, strain cot1, hits give low values 0.991 | S. cerevisiae deletion strains, locus YPL051W, strain arl3, hits give low values 0.998 | S. cerevisiae deletion strains, locus YPL055C, strain LGE1, hits give low values 1.02 and 1 | S. cerevisiae deletion strains, locus YPL078C, strain atp4, hits give low values 0.975 | S. cerevisiae deletion strains, locus YPL106C, strain sse1, hits give low values 0.971 | S. cerevisiae deletion strains, locus YPL240C, strain hsp82, hits give low values 0.98 | S. cerevisiae deletion strains, locus YPL241C, strain CIN2, hits give low values 1.01 | S. cerevisiae deletion strains, locus YPL256C, strain CLN2, hits give low values 1.13 | S. cerevisiae deletion strains, locus YPR119W, strain clb2, hits give low values 0.987 | S. cerevisiae deletion strains, locus YPR141C, strain kar3, hits give low values 0.993 | S. cerevisiae deletion strains, locus YPR163C, strain tif3, hits give low values 0.99 | S. cerevisiae deletion strains, locus YPR167C, strain met16, hits give low values 0.992 | S. cerevisiae deletion strains, strain wtn01, hits give low values 0.982 | S. cerevisiae strains, strain wild type, hits give low values 1.01
